# Test results published in PubChem BioAssay (NCATS).
# “And” between values parts separate entries of the source, which are not always exact repeats. Identical values can stand only once. Inconclusive results are not listed. Where a call stands in place of a potency, no number is given. The source made the active and inactive calls. Unless noted, calls come from the whole dose curve; as a rule, active = well fitted curve in the direction sought with a large enough effect; inconclusive = small, poorly fitted or top-dose-only effect, or another doubt; inactive = no such curve, though single readings can be large; an effect the other way counts as inactive or inconclusive.
# Tests used:
# [1] = qHTS Assay for Lipid Storage Modulators (AID 1519); settings: Drosophila S3 cells, BODIPY lipid droplet/cell ratio, laser cytometry; measured here: lipid channel max response; cells loaded with oleic acid
# Outline: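 Cells seeded at 5,000 per well were treated with compounds over a concentration series and loaded with oleic acid (400 uM, as added). Lipid droplet fluorescence (488 nm excitation, 500-530 nm channel) was read by laser-scanning cytometry and normalized to 20 uM Triacsin C.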
# [2] = target: DNA repair nuclease/redox regulator APEX1 (Homo sapiens) (UniProt P27695); assay: qHTS Validation Assay for Inhibitors of the Human Apurinic/apyrimidinic Endonuclease 1 (APE1) (AID 1705;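 note: TAMRA fluorescence gain over two minutes as APE1 cuts a quenched THF abasic duplex; series mostly up to about 57 µM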)
# DNA repair nuclease/redox regulator APEX1 (Homo sapiens), sequence (P27695 whole entry, looked up): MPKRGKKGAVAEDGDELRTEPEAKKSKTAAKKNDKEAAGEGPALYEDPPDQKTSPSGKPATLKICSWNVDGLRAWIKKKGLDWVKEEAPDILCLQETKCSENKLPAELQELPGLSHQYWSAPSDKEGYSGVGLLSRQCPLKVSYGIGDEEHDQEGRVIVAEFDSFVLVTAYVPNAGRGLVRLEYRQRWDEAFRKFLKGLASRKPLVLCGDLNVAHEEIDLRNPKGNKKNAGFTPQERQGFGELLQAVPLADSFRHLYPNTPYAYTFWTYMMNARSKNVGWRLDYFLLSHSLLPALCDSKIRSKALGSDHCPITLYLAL
# Outline: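 Human APE1 was preincubated with compound for 15 min at room temperature, then 50 nM (final) THF-abasic double-stranded DNA substrate bearing 5'-TAMRA and 3'-BHQ-2 was added. Incision-driven fluorescence rise (ex 525/em 598 nm) was read kinetically.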
# [3] = Counterscreen for APE1 Inhibitors: Fluorescent Dye Displacement Validation Assay (AID 1707)
# Outline: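 Thiazole Orange (250 nM) bound to 50 nM TAMRA-labelled dsDNA with tetrahydrofuran abasic site; displacement by DNA-binding compounds lowers fluorescence. Buffer 50 mM Tris-HCl pH 7.5, 50 mM NaCl, 2 mM MgCl2, 0.01% Tween-20; endpoint read at 480/540 nm.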
# [4] = target: Endonuclease 4 (Escherichia coli (strain K12)) (UniProt P0A6C1); assay: Counterscreen for APE1 Inhibitors: qHTS Validation Assay for Inhibitors of Endonuclease IV (AID 1708)
# Outline: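 2 nM enzyme was preincubated with compounds for 15 min at room temperature in 50 mM Tris-HCl pH 7.5, 50 mM NaCl, 2 mM MgCl2, 1 mM DTT, 0.01% Tween-20. 50 nM THF-abasic TAMRA/BHQ-2 duplex substrate started the reaction.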
# [5] = qHTS for differential inhibitors of proliferation of Plasmodium falciparum line GB4 (AID 1816); settings: Potency: Plasmodium falciparum GB4 proliferation inhibition;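 note: parasite growth measured after 72 h incubation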
# [6] = qHTS for differential inhibitors of proliferation of Plasmodium falciparum line 3D7 (AID 1876);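 note: parasite growth measured after three days of culture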
# [7] = qHTS for differential inhibitors of proliferation of Plasmodium falciparum line D10 (AID 1877);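 note: parasites grown with compound for 72 h before DNA staining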
# [8] = qHTS for differential inhibitors of proliferation of Plasmodium falciparum line Dd2 (AID 1882); settings: Potency: Plasmodium falciparum Dd2 proliferation inhibition;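 note: series mostly up to about 29 µM; compound exposure of 72 h on infected erythrocytes; nearly all actives have a fitted effect of over 65% in size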
# Outline: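 SYBR Green I DNA fluorescence read-out, ex 485/em 535 nm. Signals were normalized to 0.29 uM artemisinin and DMSO wells, then corrected using vehicle-only plates flanking each stack. Parasite growth ran 72 h in erythrocytes before lysis.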
# [9] = qHTS for differential inhibitors of proliferation of Plasmodium falciparum line W2 (AID 1883); settings: Potency: Plasmodium falciparum W2 proliferation inhibition;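 note: parasites grown with compound for 72 h before lysis and staining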
# [10] = qHTS for differential inhibitors of proliferation of Plasmodium falciparum line HB3 (AID 1886); settings: Potency: Plasmodium falciparum HB3 proliferation inhibition;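 note: parasites grown with compound for 72 h before SYBR Green readout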
# [11] = qHTS Assay for Modulators of Human Peripheral Myelin Protein 22 (PMP22) Expression/Activity (AID 1967; active = well fitted curve in the direction sought with a large enough effect in the signal ratio; the % refers to the signal ratio)
# Outline: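 MSC80 mouse Schwann cells stably carrying Pmp22 promoter–green click beetle luciferase plus EF-alpha–red luciferase control were dosed for 24h at 37 °C. Dual-colour luminescence was filter-overlap corrected; %Activity came from green/red ratio versus untreated cells.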
# [12] = target: Ferritin light chain (Equus caballus) (UniProt P02791); assay: qHTS Validation Assay for Identification of Novel General Anesthetics (AID 2323); note: series mostly up to about 77 µM
# Ferritin light chain (Equus caballus), sequence (P02791 2-175 limits assumed): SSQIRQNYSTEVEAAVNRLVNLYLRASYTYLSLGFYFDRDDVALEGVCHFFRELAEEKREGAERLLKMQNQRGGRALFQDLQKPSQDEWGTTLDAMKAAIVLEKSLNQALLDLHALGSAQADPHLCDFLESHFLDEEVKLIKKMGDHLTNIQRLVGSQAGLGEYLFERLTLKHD
# Outline: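 Competitive displacement of profluorescent 1-aminoanthracene (1-AMA, 50% saturated solution in PBS) from 10 uM horse-spleen apoferritin. Compounds incubated 10 min at room temperature; fluorescence read at 380 nm excitation/535 nm emission, normalized to free 1-AMA and complex, fitted with four-parameter Hill equation.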
# [13] = target: ATP-dependent DNA helicase Q1 (Homo sapiens) (UniProt P46063); assay: qHTS Validation Assay for Inhibitors of RecQ-Like Dna Helicase 1 (RECQ1) (AID 2353)
# ATP-dependent DNA helicase Q1 (Homo sapiens), sequence (P46063 whole entry, looked up): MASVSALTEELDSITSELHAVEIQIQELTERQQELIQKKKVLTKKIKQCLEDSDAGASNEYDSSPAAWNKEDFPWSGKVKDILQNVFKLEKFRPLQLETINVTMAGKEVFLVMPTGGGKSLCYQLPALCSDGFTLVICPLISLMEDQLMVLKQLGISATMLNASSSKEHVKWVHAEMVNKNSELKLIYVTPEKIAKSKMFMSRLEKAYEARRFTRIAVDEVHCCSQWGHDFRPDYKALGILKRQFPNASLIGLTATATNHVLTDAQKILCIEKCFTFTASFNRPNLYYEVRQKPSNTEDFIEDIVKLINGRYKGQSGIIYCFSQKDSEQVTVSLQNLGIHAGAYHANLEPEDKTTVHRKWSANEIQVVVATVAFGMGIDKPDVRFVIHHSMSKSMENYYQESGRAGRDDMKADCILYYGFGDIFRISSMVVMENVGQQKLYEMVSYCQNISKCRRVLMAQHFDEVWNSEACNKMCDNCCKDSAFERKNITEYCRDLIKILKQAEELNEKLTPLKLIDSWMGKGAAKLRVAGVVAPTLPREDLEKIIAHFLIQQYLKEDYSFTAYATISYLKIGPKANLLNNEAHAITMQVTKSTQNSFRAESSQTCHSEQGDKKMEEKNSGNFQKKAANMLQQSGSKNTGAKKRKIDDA
# Outline: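 50 nM RECQ1T1 preincubated 15 min with compound in Tris pH 8.0 buffer with MgCl2, DTT, Tween-20 and 2.5 ug/ml poly(dI-dC); started with 200 nM TAMRA/BHQ-2 forked duplex and 2 mM ATP. Unwinding read as fluorescence (525/598 nm), two reads 2 h apart.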
# [14] = Quantitative high throughput screen for delayed death inhibitors of the malarial parasite plastid, 96 hour incubation (AID 488745); note: series mostly up to about 29 µM; nearly all actives have a fitted effect of over 70% in size
# Outline: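 P. falciparum carrying an integrated firefly luciferase reporter, grown in erythrocytes (2% hematocrit, 0.1% parasitemia final) in RPMI 1640/0.5% Albumax, was exposed to compound for 96 h (two generations) at 37 C, 5% CO2. Luminescence decrease indicated growth inhibition.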
# [15] = Quantitative high throughput screen for delayed death inhibitors of the malarial parasite plastid, 48 hour incubation (AID 488752); note: nearly all actives have a fitted effect of over 65% in size
# Outline: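 Erythrocytes infected with P. falciparum carrying an integrated firefly luciferase reporter (2% hematocrit, 0.1% parasitemia final) were exposed to compounds in RPMI 1640/0.5% Albumax for 48 h at 37 C, 5% CO2. Growth inhibition was scored as reduced luminescence.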
# [16] = target: M-phase phosphoprotein 8 (Homo sapiens) (UniProt Q99549); assay: qHTS Validation Assay for Inhibitors for MPP8 Chromodomain Interactions with Methylated Histone Tails (AID 488949);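 note: AlphaScreen signal from MPP8 chromodomain bound to biotinylated H3K9me3 peptide; top concentration of the series differs between compounds; nearly all actives have a fitted effect of over 55% in size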
# M-phase phosphoprotein 8 (Homo sapiens), sequence (Q99549 whole entry, looked up): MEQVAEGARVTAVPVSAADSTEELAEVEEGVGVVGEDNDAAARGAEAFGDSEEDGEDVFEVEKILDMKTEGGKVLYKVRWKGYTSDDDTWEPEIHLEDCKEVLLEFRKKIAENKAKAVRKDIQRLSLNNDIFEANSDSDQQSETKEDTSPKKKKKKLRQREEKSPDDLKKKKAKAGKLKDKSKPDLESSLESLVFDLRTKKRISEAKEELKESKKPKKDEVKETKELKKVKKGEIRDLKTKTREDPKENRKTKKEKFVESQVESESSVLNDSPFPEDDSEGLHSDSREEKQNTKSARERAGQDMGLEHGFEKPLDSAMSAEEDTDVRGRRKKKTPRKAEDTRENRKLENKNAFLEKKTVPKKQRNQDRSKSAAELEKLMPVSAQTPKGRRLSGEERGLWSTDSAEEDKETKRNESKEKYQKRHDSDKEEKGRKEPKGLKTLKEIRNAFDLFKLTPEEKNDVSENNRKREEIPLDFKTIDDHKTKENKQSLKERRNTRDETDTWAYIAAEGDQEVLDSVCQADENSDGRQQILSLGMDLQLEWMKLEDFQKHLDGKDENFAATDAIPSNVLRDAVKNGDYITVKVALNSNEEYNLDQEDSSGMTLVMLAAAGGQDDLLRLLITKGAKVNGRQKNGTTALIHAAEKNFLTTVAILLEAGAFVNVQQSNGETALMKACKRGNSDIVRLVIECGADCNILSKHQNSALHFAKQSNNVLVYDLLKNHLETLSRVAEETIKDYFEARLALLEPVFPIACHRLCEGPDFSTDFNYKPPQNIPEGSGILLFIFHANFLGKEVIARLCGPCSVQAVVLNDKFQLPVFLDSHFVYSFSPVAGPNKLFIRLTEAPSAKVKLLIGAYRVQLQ
# Outline: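 MPP8 (50 nM) was preincubated with biotinylated H3(1-18)K9me3 peptide (50 nM) in PBS pH 7.4, 0.01% Tween-20 for 30 min at room temperature, then with compounds for 30 min; binding was detected by AlphaScreen.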
# [17] = target: Transient receptor potential cation channel subfamily V member 1 (Homo sapiens) (UniProt Q8NER1); assay: HTS Assay for Compounds that Act as Enhancers of the Vanilloid Receptor 1 (AID 488979)
# Transient receptor potential cation channel subfamily V member 1 (Homo sapiens), sequence (Q8NER1 whole entry, looked up): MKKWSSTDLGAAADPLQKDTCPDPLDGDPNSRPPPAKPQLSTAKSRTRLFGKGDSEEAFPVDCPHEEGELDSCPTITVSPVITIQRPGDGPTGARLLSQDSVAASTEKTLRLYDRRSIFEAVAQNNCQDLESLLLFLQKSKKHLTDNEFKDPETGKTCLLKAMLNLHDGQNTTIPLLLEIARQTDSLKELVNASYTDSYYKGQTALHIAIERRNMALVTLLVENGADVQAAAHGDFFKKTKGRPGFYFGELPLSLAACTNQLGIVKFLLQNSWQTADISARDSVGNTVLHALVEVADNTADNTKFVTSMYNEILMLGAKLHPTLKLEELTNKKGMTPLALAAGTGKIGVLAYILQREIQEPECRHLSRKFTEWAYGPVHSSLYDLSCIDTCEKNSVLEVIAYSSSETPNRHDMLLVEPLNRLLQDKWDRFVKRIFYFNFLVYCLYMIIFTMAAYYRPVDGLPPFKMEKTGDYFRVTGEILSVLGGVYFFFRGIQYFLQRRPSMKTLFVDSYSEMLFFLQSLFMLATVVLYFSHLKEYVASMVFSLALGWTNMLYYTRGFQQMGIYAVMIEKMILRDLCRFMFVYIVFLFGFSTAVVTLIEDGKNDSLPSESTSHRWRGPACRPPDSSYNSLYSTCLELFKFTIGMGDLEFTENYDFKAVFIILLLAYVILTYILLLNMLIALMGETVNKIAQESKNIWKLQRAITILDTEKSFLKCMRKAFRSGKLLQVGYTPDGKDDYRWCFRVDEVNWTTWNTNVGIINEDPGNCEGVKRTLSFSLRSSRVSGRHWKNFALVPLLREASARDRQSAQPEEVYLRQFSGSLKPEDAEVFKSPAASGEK
# Outline: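 TRPV1-expressing cells loaded with Fluo-8 calcium dye; compounds added and calcium influx read kinetically for 3 min (agonist phase), then capsaicin at EC20 added and read 2 min more for enhancement. Fluorescence ex 480/em 520 nm.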
# [18] = target: Thyrotropin receptor (Homo sapiens) (UniProt P16473); assay: qHTS Assay for Antagonists of the Thyroid Stimulating Hormone Receptor (AID 488980); note: series mostly up to about 58 µM
# Thyrotropin receptor (Homo sapiens), sequence (P16473 whole entry, looked up): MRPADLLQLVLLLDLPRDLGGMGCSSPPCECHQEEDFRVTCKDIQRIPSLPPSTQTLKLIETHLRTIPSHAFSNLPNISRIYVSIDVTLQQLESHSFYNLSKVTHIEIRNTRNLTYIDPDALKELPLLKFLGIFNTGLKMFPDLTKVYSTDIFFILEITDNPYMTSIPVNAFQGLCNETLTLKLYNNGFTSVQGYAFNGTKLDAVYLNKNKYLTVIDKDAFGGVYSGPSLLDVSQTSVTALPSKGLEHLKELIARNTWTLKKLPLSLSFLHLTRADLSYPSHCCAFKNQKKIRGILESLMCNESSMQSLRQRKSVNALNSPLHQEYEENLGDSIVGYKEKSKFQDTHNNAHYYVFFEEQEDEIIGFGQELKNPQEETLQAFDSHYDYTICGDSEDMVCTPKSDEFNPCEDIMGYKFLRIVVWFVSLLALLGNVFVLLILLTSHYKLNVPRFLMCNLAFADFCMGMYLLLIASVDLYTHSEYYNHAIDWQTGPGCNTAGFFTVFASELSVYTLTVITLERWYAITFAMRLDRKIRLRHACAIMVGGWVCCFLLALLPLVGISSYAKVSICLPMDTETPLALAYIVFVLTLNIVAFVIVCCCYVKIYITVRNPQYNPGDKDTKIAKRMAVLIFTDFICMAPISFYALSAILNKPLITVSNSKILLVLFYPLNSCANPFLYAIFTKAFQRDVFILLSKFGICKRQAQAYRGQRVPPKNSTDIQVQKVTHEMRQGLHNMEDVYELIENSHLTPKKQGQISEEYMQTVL
# Outline: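 HEK293 cells transfected with human TSHR, suspended in HEPES-buffered HBSS with 70 uM RO 20-1724, were treated with compounds plus TSH at EC80 (4 nM final). cAMP was measured by competitive HTRF (cryptate anti-cAMP antibody, cAMP-d2 acceptor).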
# [19] = target: Thyrotropin-releasing hormone receptor (Homo sapiens) (UniProt P34981); assay: qHTS for Small Molecule Agonists and Allosteric Enhancers of Human TRH Receptor: Validation Screen for Agonists (AID 493127;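 active = calcium activation more than 3 SD above the typical response in the agonist read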;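 note: intracellular calcium rise by fluo-8 fluorescence before TRH EC20 addition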); settings: TRH receptor agonist cell assay; at 2 µM; stronger effect = higher value
# Thyrotropin-releasing hormone receptor (Homo sapiens), sequence (P34981 whole entry, looked up): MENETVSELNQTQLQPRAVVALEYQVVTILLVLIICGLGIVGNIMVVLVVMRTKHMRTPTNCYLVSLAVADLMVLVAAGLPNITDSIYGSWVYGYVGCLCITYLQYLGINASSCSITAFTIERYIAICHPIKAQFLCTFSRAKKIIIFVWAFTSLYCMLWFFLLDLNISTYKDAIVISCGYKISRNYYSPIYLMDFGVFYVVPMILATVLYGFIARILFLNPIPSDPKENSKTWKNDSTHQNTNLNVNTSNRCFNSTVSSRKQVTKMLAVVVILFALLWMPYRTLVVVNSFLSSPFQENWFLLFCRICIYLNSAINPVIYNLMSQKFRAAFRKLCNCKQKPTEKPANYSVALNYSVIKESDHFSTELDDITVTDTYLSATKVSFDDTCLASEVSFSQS
# Outline: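 TRHR-expressing cells were plated overnight in serum-containing medium, then loaded with fluo-8 calcium dye at room temperature for 30 min–1.5 h. After a 10 s baseline, compound was pin-transferred and calcium fluorescence (ex 480/em 530) read kinetically for agonist response.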
# [20] = Validation screen for small molecules that induce DNA re-replication in SW480 colon adenocarcinoma cells (AID 504364)
# Outline: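 SW480 cells seeded at 250 per well were exposed to compound or DMSO for 48 hr at 37 C, 5% CO2, then stained with Hoechst for 40 min. DNA content per nucleus was imaged (405 nm ex, 500-530 nm em).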
# [21] = target: DNA dC->dU-editing enzyme APOBEC-3G (Homo sapiens) (UniProt Q9HC16); assay: qHTS for inhibitors of Vif-A3G interactions: Validation (AID 588379)
# DNA dC->dU-editing enzyme APOBEC-3G (Homo sapiens), sequence (Q9HC16 whole entry, looked up): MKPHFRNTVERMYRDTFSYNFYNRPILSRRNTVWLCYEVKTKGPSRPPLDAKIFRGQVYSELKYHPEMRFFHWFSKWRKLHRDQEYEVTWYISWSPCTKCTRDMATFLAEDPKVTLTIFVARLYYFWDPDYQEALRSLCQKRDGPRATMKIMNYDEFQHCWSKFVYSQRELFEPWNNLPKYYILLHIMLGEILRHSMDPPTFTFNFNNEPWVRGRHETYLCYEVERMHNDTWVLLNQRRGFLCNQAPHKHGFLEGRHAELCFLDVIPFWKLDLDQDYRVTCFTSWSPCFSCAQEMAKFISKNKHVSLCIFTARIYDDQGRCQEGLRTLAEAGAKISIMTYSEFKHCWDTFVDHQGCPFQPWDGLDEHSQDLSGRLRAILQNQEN
# Outline: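 HeLa cells stably expressing Vif and A3G-eYFP, 700 cells/well, incubated overnight at 37 deg C, then exposed to compound overnight at 37 deg C. Inhibition of Vif-mediated degradation read as increased yellow fluorescence (Ex 488/Em 500-530) by laser-scanning cytometry.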
# [22] = test system: Zika virus NS2B-NS3 protease; assay: Primary screen GU AMC qHTS for Zika virus inhibitors (AID 1347154); note: nearly all actives have a fitted effect of over 70% in size
# Outline: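 Unlinked Zika NS2B hydrophilic domain/NS3 protease domain noncovalent complex (25 nM final) in 10 mM Tris-HCl pH 8.0, 0.01% Tween 20, with AMC peptide substrate. Fluorescence (ex 340, em 450 nm) change over 15 min, room temperature; percent inhibition fitted to 4-parameter Hill equation.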
# [23] = Primary qHTS for small molecule stabilizers of the endoplasmic reticulum resident proteome: Secreted ER Calcium Modulated Protein (SERCaMP) assay (AID 1508630)
# Outline: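 GLuc-SERCaMP-expressing SH-SY5Y cells, pretreated 16 h with compound, are challenged with thapsigargin to empty ER calcium stores; after 4 h, coelenterazine is added directly to the medium and luminescence is imaged.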
smiles,measurement,setting,value
O=C(O)c1cc(=O)c2ccc(Cl)cc2[nH]1,max response,[1],22.6% and 6.02%
same,Potency,[2],inactive
same,Potency,[3],inactive
same,Potency,[4],inactive
same,Potency,[5],inactive
same,Potency,[6],inactive
same,Potency,[7],inactive
same,Potency,[8],inactive
same,Potency,[9],inactive
same,Potency,[10],inactive
same,outcome,[11],inactive
same,outcome,[12],inactive
same,Potency,[13],inactive
same,Potency,[14],inactive
same,Potency,[15],inactive
same,Potency,[16],inactive
same,outcome,[17],inactive
same,outcome,[18],inactive
same,activation,[19],1.31% (inactive)
same,outcome,[20],inactive
same,Potency,[21],inactive
same,Potency,[22],inactive
same,Potency,[23],inactive
